Results on three compounds are retold here after paper PMC5540273 (PLoS ONE, 2017).

For one assay, the system named is CDK4-cyclinD1. To be noted: n = 1.
The test system of a further assay is CDK4-cyclinD3. To be noted: n = 1.
In a further assay the test system is CDK4. To be noted: n = 1.
Another assay deals with CDK5. The settings on record: concentration: 1 μM, replicates: in singlicate; n = 1.
Another assay deals with CDK7. The settings on record: concentration: 1 μM, replicates: in singlicate; n = 1.
Another assay has as its system CDK8. To be noted: concentration: 1 μM, replicates: in singlicate; n = 1.
A further assay concerns CDK9. The settings on record: concentration: 1 μM, replicates: in singlicate; n = 1.
Another assay relates to CDKL1. The settings on record: concentration: 1 μM, replicates: in singlicate; n = 1.
The test system of another assay is CDKL2. To be noted: concentration: 1 μM, replicates: in singlicate; n = 1.
The subject of another assay is CDKL3. The settings on record: concentration: 1 μM, replicates: in singlicate; n = 1.
For the next assay, the system named is CDKL5. The settings on record: concentration: 1 μM, replicates: in singlicate; n = 1.
The subject of a further assay is CHEK1. The settings on record: concentration: 1 μM, replicates: in singlicate; n = 1.
The test system of a further assay is CHEK2. To be noted: concentration: 1 μM, replicates: in singlicate; n = 1.
Another assay concerns CIT. To be noted: concentration: 1 μM, replicates: in singlicate; n = 1.
A further assay has as its system CLK1. To be noted: concentration: 1 μM, replicates: in singlicate; n = 1.
The next assay deals with CLK2. To be noted: concentration: 1 μM, replicates: in singlicate; n = 1.
In another assay the test system is CLK3. The settings on record: concentration: 1 μM, replicates: in singlicate; n = 1.
The test system of another assay is CLK4. The settings on record: concentration: 1 μM, replicates: in singlicate; n = 1.
Another assay relates to CSF1R-autoinhibited. To be noted: concentration: 1 μM, replicates: in singlicate; n = 1.
A further assay concerns CSF1R. To be noted: concentration: 1 μM, replicates: in singlicate; n = 1.
The mark [1] stands for this setting: concentration: 1 μM, replicates: in singlicate.

Molecules are shown by their SMILES. Where two headings read alike, the source gives them in different places.
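Also: KINOMEscan kinase panel screen.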

In the case of `O=C1NC(=O)C(c2ccc(Cl)cc2)=C1Nc1cccc(Cl)c1` [SB-317651], the “%Inh” value in the assay with CDK4-cyclinD1 (setting [1]) was 12%; with CDK4-cyclinD3 (setting [1]) it was 0%; in the assay with CDK4 (setting [1]) it was 100%; with CDK5 it was 0%; with CDK7, 16%; in the assay on CDK8, 2%. The “%Inh” value stood at 0% in the assay with CDK9; 11% in the assay on CDKL1; 20% in the assay with CDKL2; 2% in the assay with CDKL3; 0% with CDKL5; 0% with CHEK1. In addition, the “%Inh” value turned out to be 0% in the assay with CHEK2; 0% in the assay on CIT; 91.6% in the assay on CLK1; 34% in the assay on CLK2; 2% with CLK3; 16% in the assay with CLK4. Besides, the “%Inh” value with CSF1R-autoinhibited was determined as 6%; in the assay on CSF1R it was 13%.
Consider `COc1nccc(-c2c(-c3ccc(F)cc3)ncn2CCCN2CCOCC2)n1` [SB-282852], for which the “%Inh” value is reported as 44% with CDK4-cyclinD1 (setting [1]); 15% in the assay on CDK4-cyclinD3 (setting [1]); 100% in the assay with CDK4 (setting [1]); 0% with CDK5; 27% in the assay with CDK7; 55% with CDK8. The “%Inh” value with CDK9 is 0%; in the assay with CDKL1 it was 31%; with CDKL2 it was 36%; with CDKL3, 0%; in the assay with CDKL5 it was 0%; in the assay on CHEK1 it was 0%. The “%Inh” value in the assay with CHEK2 came out at 0%; with CIT, 17%; in the assay on CLK1, 73%; in the assay with CLK2, 0%; in the assay with CLK3 it was 0%; in the assay on CLK4, 5%. Moreover, the “%Inh” value in the assay with CSF1R-autoinhibited came out at 41%; in the assay on CSF1R, 0%.
Regarding `CS(=O)(=O)Cc1ccc(Nc2nccc(-c3c(-c4cccc(NC(=O)C5CCCCC5)c4)nn4ncccc34)n2)cc1` [GSK350559], the “%Inh” value is 15% in the assay on CDK4-cyclinD1 (1 µM); 18% in the assay with CDK4-cyclinD3 (1 µM); 18% in the assay with CDK4 (1 µM); 4% with CDK5; 6% in the assay with CDK7; 0% with CDK8. Further, the “%Inh” value is listed as 0% with CDK9; 0% in the assay with CDKL1; 5% in the assay on CDKL2; 0% in the assay on CDKL3; 33% with CDKL5; 12% in the assay on CHEK1. Also, the “%Inh” value in the assay on CHEK2 is recorded as 0%; in the assay on CIT, 10%; in the assay on CLK1, 10%; with CLK2, 10%; in the assay on CLK3, 24%; in the assay on CLK4, 0%. Besides, the “%Inh” value in the assay on CSF1R-autoinhibited worked out at 35%; in the assay on CSF1R, 79%.
